# Source: PubChem BioAssay AID720616 (Broad Institute, 2013)
# Potency and affinity values are given separately. Calls of active or inactive are those of the source.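 Rule for the calls: active = ATP viability loss whose half-effect dose is at most twice the top dose, in all three treatment times; inconclusive = calls differ between the treatment times; inactive = inactive at every treatment time.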
# Assay: cytotoxicity in U-251 glioma cells – cell-based, CellTiter-Glo ATP luminescence, several timepoints, dry powder, mechanism study for HRAS target identification, late-stage follow-up (AID 720616)
# Conditions: U-251 glioblastoma viability; series mostly up to 35 µM
row,Compound,outcome
1,Cc1onc(C(=O)N2CCN(C(c3ccc(Cl)cc3)c3ccc(Cl)cc3)CC2)c1[N+](=O)[O-],inactive
2,Cc1onc(C(=O)N2CCN(C(c3ccncc3)c3ccncc3)CC2)c1[N+](=O)[O-],inactive
3,CCC(=O)N(c1ccc(OC)c(Cl)c1)C(C(=O)NCCc1ccccc1)c1cccs1 (stereo not drawn),inactive
